Screening data: PubChem, National Center for Advancing Translational Sciences (NCATS)
This is a sample that favours compounds with a hit; in the whole collection about 6.9% have one here.
KB-V1 cytotox: kills drug-selected multidrug resistant KB-V1 cells | KB-V1 MDR cells viability, CellTiter-Glo, 72 h | Potency, µM (highest dose often 46.1 µM), most hits filed as cytotoxic | 400,000 compounds, 3.4% hits; note: nearly all actives have a fitted effect of over 60% in size
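Cells of the MDR subline KB-V1 are plated, dosed with compound at multiple concentrations, and incubated 72 h at 37 degrees C; CellTiter-Glo is then added and luminescence read after 10 min.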
Giardia kill: kills Giardia lamblia | Giardia lamblia trophozoite viability | activity change, % at 7.66 µM, hits read low | 340,000 compounds, 0.15% hits; in the data active = activity change below about -80%; inconclusive = between about -30% and that limit;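 note: parasites exposed to compound for two days anaerobically before the ATP read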
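Trophozoites 100 cells/well + cpd; 48 hrs, 37 deg C, anaerobic. ATPLite 1-Step added, 15-30 min RT, luminescence read (ATP-based viability).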
KB-3-1 tox: KB-3-1 parental cell cytotoxicity. KB-3-1 viability, CellTiter-Glo ATP luminescence, 72 h. Potency, µM (titrated, usually from 46.1 µM), usual class: cytotoxic. 400,000 compounds, 1.4% hits; note: nearly all actives have a fitted effect of over 60% in size
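Here the drug-naive KB-3-1 line serves as comparator for MDR sub-line selectivity; cells received compound titrations, 72 h at 37 °C, then CellTiter-Glo readout.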
SW480 rerep: inducers of DNA re-replication in SW480 colon cancer cells. SW480 DNA re-replication, Hoechst DNA content imaging, 48 h. Potency, µM (top dose mostly 46.1 µM), hits mostly activators. 340,000 compounds, 1.8% hits. AID 624297; note: nearly all actives have a fitted effect of over 55% in size
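Readout is total intensity of Hoechst-stained nuclei, excited at 405 nm and collected at 500-530 nm. Compound treatment lasted 48 hr at 37 C in 5% CO2 before staining.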
ASM inhibitor: blocks human secretory acid sphingomyelinase | P17405 | placental ASM, HMU-PC fluorogenic substrate, 60 min | Potency, µM (series often up to 57.5 µM), usual class: inhibitors | 340,000 compounds, 0.006% hits | AID 504937
Target sequence (P17405 47-631 limits assumed): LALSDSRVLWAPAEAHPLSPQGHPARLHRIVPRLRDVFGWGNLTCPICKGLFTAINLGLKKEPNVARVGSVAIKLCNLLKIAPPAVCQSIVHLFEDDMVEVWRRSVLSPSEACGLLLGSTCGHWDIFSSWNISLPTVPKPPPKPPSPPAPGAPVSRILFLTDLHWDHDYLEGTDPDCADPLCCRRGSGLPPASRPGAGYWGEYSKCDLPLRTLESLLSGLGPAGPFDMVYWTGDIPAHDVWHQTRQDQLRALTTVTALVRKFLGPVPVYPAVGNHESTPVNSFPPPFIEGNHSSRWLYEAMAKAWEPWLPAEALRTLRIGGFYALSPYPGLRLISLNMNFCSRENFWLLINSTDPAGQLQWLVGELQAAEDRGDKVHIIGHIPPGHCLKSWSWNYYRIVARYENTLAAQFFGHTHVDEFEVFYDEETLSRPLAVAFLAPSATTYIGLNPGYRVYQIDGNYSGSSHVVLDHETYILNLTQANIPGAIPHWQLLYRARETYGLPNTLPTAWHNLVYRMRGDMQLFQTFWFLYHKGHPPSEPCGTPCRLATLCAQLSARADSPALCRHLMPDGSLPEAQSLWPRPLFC
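Human placenta-derived ASM enzyme was preincubated with compound for 10 minutes at room temperature, then given fluorogenic substrate HMU-PC0 (9 uM final) for 60 minutes at 37 °C; a pH 10 stop preceded fluorescence reading at Ex 386/Em 447 nm.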
MCF10A rerep: DNA re-replication induction in MCF 10a cells; MCF 10A DNA re-replication, Hoechst nuclear intensity, 48 h; Potency, µM (highest dose often 46.1 µM), usual class: activators; 350,000 compounds, 2.9% hits; AID 624296; note: nearly all actives have a fitted effect of over 50% in size
A number is an active result; – = inactive; ? = inconclusive; · = no result shown; ! = not confirmed by another sample; [ ] = remark or other dose. Unless noted, calls come from the whole dose curve; as a rule, active = well fitted curve in the direction sought with a large enough effect; inconclusive = small, poorly fitted or top-dose-only effect, or another doubt; inactive = no such curve, though single readings can be large; an effect the other way counts as inactive or inconclusive.

SMILES	KB-V1 cytotox	Giardia kill	KB-3-1 tox	SW480 rerep	ASM inhibitor	MCF10A rerep
COc1ccc(NC(=O)c2cccc(OC(F)F)c2)cc1Cl	15µM	–	–	–	–	–
ICC[n+]1csc2ccccc21	–	·	–	·	·	·
CCOc1ccc(S(=O)(=O)N(CC)CC)cc1N	–	–	–	–	–	–
CC(C)N1CCc2c(sc(NC(=O)c3ccc(S(=O)(=O)N4CCc5ccccc54)cc3)c2C(N)=O)C1	?	–	21µM	–	–	?
CCOC(=O)N1CCN(C(=O)c2cc3cc(Cl)ccc3[nH]2)CC1	–	–	–	–	–	–
Oc1ccc2ccc3[nH]cnc3c2c1	–	–	–	–	–	–
Cn1c(SCc2ccc(F)cc2)nc2ccc(C(=O)NCc3ccccc3)cc21	?	·	–	·	·	·
COc1ccc(Nc2nc(N)nc(N)c2S(=O)(=O)c2ccccc2)cc1	?	·	–	·	·	·
O=C(NNC(=S)NC(=O)c1ccccc1Cl)c1cccc([N+](=O)[O-])c1	–	–	?	–	–	?
COc1ccc(C2=Nn3c(nnc3-c3ccccn3)SC2)cc1OC	–	–	–	–	–	–
COc1ccc(NS(=O)(=O)c2cc(NC(=O)c3sccc3C)ccc2N2CCOCC2)cc1	–	–	7.3µM	?	–	?
CCN(Cc1ccccc1)S(=O)(=O)c1cc(C(=O)NC2CCCCCC2)ccc1OC	?	–	?	?	–	?
N#C/C(=C/c1ccc(N2CCCCC2)o1)c1cccc(F)c1	–	–	–	8.2µM	?	7.31µM
CCCN(CC(=O)Nc1cc(Cl)cc(Cl)c1)CC(=O)Nc1ccc(F)c(F)c1F	23.1µM	–	–	?	–	?
CCOC(=O)c1c(C)[nH]c(C(=O)COC(=O)c2cnccn2)c1C	–	–	–	–	–	?
COc1cc(/C=C2\SC(N3CCc4ccccc4C3)=NC2=O)cc(OC)c1OC	2.31µM	–	?	–	–	?
Cc1ccccc1N(CC(=O)N/N=C/c1ccc(F)cc1)C(=O)c1ccccc1	–	–	–	–	–	–
CCOC(=O)N1CCN(Cc2cc(Cl)c3cccnc3c2O)CC1	–	–	?	4.6µM	–	?
CNc1nc(Cl)nc2ncn(C)c12	–	–	–	–	–	–
CC(=O)c1cccc(NC(=O)C(C)OC(=O)c2ccc(S(C)(=O)=O)c([N+](=O)[O-])c2)c1 (centres undefined)	–	–	?	·	·	·
O=C(Cn1ncc(Cl)c(Cl)c1=O)N1CCOCC1	–	–	?	2.9µM	–	3.7µM
O=C(CN1C2=NCCCN2c2ccccc21)c1cccc(Br)c1	?	–	?	–	–	–
O=C(O)CN1C(=O)C=CC1=O	–	·	–	·	·	·
CCC(=O)N1CCc2cc(Br)cc(S(=O)(=O)CCC(=O)Nc3ccc(CC)cc3)c21	–	·	–	·	·	·
COC(=O)NC(NC(=S)Nc1ccc([N+](=O)[O-])cc1)C(Cl)(Cl)Cl (centres undefined)	20.6µM	–	?	–	–	–
SMILES	KB-V1 cytotox	Giardia kill	KB-3-1 tox	SW480 rerep	ASM inhibitor	MCF10A rerep
COc1ccc(N2C(=O)c3ccc(C(=O)OC(C)C)cc3C2=O)cc1	–	–	18µM	?	–	?
O=C(Cc1ccc(Cl)cc1)Nc1cccc(-c2nnc(-c3ccco3)o2)c1	0.58µM	–	?	–	–	–
O=C(O)C1CCN(c2nc(-c3ccccc3)c3cc(Br)ccc3n2)CC1	–	–	–	–	–	23µM
CCN(CC(=O)Nc1ccc2c(c1)OCCO2)CC(=O)Nc1ccc2c(c1)OCO2	–	–	–	–	–	–
CCn1c2c(c(=O)n3ncc(C(=O)Nc4cccc(Cl)c4C)c13)CN(Cc1ccc(OC)cc1)CC2	–	·	–	·	·	·
O=C(NCCN1CCC(n2c(=O)[nH]c3ccccc32)CC1)c1ccc(C(F)(F)F)cc1C(F)(F)F	12µM	·	?	·	·	·
Cn1c(=O)c2c(ncn2CC(=O)Nc2nc(-c3ccc(F)c(F)c3)cs2)n(C)c1=O	?	–	–	?	–	?
CCc1nc(N2CCCCC2C)c2oc3ccccc3c2n1 (centres undefined)	7.3µM	–	?	?	–	?
COc1ccc(/C=C2\CCC/C(=C\C=N\N(C)C)C2=O)cc1	?	–	–	–	–	8.2µM
COc1ccccc1CNS(=O)(=O)c1ccc(-c2cnc(C3CC3)o2)cc1	5.8µM!	–	?	?	–	?
Cc1ccccc1C(=O)NC1CCN(Cc2nnnn2Cc2ccc(F)cc2)CC1	21µM	–	–	–	–	–
CC(=O)Nc1cccc(C(=O)/C=C/c2ccc(Br)cc2)c1	?	–	–	21µM	·	5.8µM
COCCNC(=O)C1CCCN(S(=O)(=O)c2ccc3c(ccn3C)c2)C1 (centres undefined)	–	·	–	·	·	·
COc1ccc(-c2cc(C(F)(F)F)n3nc(C(=O)N4CCN5CCCC5C4)cc3n2)cc1OC (centres undefined)	–	–	–	?	–	11.6µM
CCN(C(=O)CSc1nc2ccccc2n1Cc1ccccc1C#N)c1ccccc1	–	·	–	·	·	·
COc1ccc(N2CCN(C(=O)c3cn(C)c4ccc(S(=O)(=O)N(C)C5CCCCC5)cc4c3=O)CC2)cc1	–	·	–	·	·	·
CCOc1ccc(CN(C(=O)c2oc3cc(C)ccc3c2C)C2CCS(=O)(=O)C2)cc1 (centres undefined)	?	–	?	20.6µM	–	14.6µM
CCc1ccc(NC(=O)Cn2c(=O)c(-c3ccccc3NC(C)=O)nc3ccccc32)cc1	?	·	–	·	·	·
Cc1cc(C(=O)COc2cccnc2[N+](=O)[O-])c(C)n1Cc1cccs1	?	-94	?	–	–	?
Cc1cc(C)c2nc(N3C(=O)C(O)=C(C(=O)c4ccco4)C3c3ccco3)sc2c1 (centres undefined)	–	–	–	16.4µM	–	18.4µM
O=C1C=C(c2ccc3ncccc3c2)C[C@@H](c2ccc3c(c2)OCO3)C1	?	–	?	20.6µM	–	?
C=CCn1c(=O)c2ccccc2n2c(SCC(=O)NCC)nnc12	–	–	–	–	–	–
COc1cccc(CNC(=O)Cn2c(=O)cc(C)c3c(C)nn(C)c32)c1OC	?	·	–	·	·	·
Cc1ccc(NC(=O)[C@H](NC(=O)[C@@H]2Cc3ccccc3CN2)c2ccccc2)cc1C	–	?	–	–	–	26µM
COCCn1c(C)cc(C(=O)CSc2nc3ccccc3c(=O)[nH]2)c1C	?	–	–	–	–	–
COCn1c(-c2cccc(Br)c2)nc2ccccc21	18.4µM	–	–	–	–	–
COc1ccc(C(=O)NCCc2c[nH]c3ccc(OC)cc23)cc1	–	–	–	–	–	–
CCC(=O)N1N=C(c2cccc(NS(C)(=O)=O)c2)CC1c1cccs1 (centres undefined)	18µM	–	–	–	–	–
CS(=O)(=O)c1ccc(C(=O)OCC(=O)N2CCN(CCC3CCCCC3)CC2)cc1[N+](=O)[O-]	23.1µM	·	6.51µM	·	·	·
